# PubChem BioAssay (EPA / NIEHS)
# Inconclusive results are not listed. Calls of active or inactive are those of the source. The calls were made as follows: active = hit-call score of the fitted dose curve at least 0.9, where 1 is the maximum; inconclusive = response in the unintended direction; inactive = score below 0.9.
# Target: human Serotonin, 5-Hydroxytryptamine Receptor 7 (5HT7), HTR7 (gene 3363) (UniProt P34969)
# Assay: NVS_GPCR_h5HT7: NovaScreen (NVS) G Protein-Coupled Receptor Assay for human Serotonin, 5-Hydroxytryptamine Receptor 7 (5HT7) (AID 2283255)
# Experimental: NVS_GPCR_h5HT7 is a biochemical, single-readout assay that uses extracted gene-proteins from CHO in a cell-free assay. Measurements were taken 1 hour after chemical dosing in a 96-well plate.NVS_GPCR_h5HT7 is one of one assay component(s) measured or calculated from the NVS_GPCR_h5HT7 assay. It is designed to make measurements of radioligand binding, a form of binding reporter, as detected with scintillation counting signals by Filter-based radiodetection technology.Data from the assay component NVS_GPCR_h5HT7 was analyzed into 1 assay endpoint. This assay endpoint, NVS_GPCR_h5HT7, was analyzed in the positive analysis fitting direction relative to DMSO as the negative control and baseline of activity. Using a type of binding reporter, loss-of-signal activity can be used to understand changes in the binding as they relate to the gene HTR7. Furthermore, this assay endpoint can be referred to as a primary readout, because the performed assay has only produced 1 assay endpoint. To generalize the intended target to other relatable targets, this assay endpoint is annotated to the gpcr intended target family, where the subfamily is rhodopsin-like receptor.
# Binding assays used specific radioligands (tritiated, iodinated) with non-radioactive competitive displacement ligands in agonist or antagonist protocols (as indicated) and various reference compounds and inhibitors to titrate specific binding to receptors and transporters. Most enzyme assays (CYPs, kinases, phosphatases, proteases, HDACs) used recombinant protein and specific substrates (fluorescence mostly, some colorimetric and radioactive) and inhibitors, followed by a biochemical separation of substrate and product. All assays for the biochemical HTS were initially run in duplicate at a single concentration (10 uM for CYP450 assays and 25 uM for all others). […] Each assay was run with positive and negative controls, and concurrent controls on every plate. The follow-up (secondary) screen tested active chemical-pairs in concentration series, as well as a few additional assays not tested in the primary screen, some selected negative inactives, and several cases re-run in the concentration series for confirmatory purposes.
# Chain of human Serotonin, 5-Hydroxytryptamine Receptor 7 (5HT7), HTR7 (gene 3363) (P34969 whole entry, looked up): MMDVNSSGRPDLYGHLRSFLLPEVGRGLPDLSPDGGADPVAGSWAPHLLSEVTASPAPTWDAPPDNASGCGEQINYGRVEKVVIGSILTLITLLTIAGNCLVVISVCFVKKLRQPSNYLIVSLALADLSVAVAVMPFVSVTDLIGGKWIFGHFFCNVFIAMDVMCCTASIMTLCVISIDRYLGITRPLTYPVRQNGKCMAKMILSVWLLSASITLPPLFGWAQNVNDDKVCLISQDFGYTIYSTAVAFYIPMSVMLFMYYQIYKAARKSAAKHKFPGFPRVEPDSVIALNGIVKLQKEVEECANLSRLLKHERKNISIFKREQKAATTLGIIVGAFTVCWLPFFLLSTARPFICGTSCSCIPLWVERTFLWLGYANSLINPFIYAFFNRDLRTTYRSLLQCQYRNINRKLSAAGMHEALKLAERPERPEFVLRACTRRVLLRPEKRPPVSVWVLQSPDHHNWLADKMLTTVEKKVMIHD
Structure (SMILES),AC50,outcome
O=C(OCCOCCOC(=O)c1ccccc1)c1ccccc1,8.96 µM (active),
CCN(CC)CCNc1ccc(CNC=O)c2sc3ccc(OC)cc3c(=O)c12,,inactive
CN1CCN(c2ccccc2/C=C2\SCCN(c3ccc(Cl)c(Cl)c3)C2=O)CC1,0.0142 µM (active),
CCC(=C(c1ccc(O)cc1)c1ccc(OCCN(C)C)cc1)c1ccccc1,5.49 µM (active),
Oc1cccc(O)c1,,inactive
O=[N+]([O-])c1ccc(O)cc1,,inactive
Cc1oc(-c2ccccc2)nc1CCOc1ccc(C[C@H](Nc2ccccc2C(=O)c2ccccc2)C(=O)O)cc1,,inactive
O=C(O)Cc1cc(I)c(Oc2cc(I)c(O)c(I)c2)c(I)c1,5.26 µM (active),
CC#C[C@]1(O)CC[C@H]2[C@@H]3CCC4=CC(=O)CCC4=C3[C@@H](c3ccc(N(C)C)cc3)C[C@@]21C,23.7 µM (active),
NC(=O)N(O)[C@@H]1C=C[C@H](Oc2cccc(Oc3ccc(F)cc3)c2)C1,12.8 µM (active),
CCCOc1sc(C(=O)N2CCC(c3cc(CN)ccc3F)CC2)c(C)c1Br,5.09 µM (active),
CCCCCCCCCCCCc1ccccc1S(=O)(=O)O,7.69 µM (active),
NC(=O)N1C(=O)C(C(=O)c2cc(Cl)cs2)c2cc(F)c(Cl)cc21 (stereo not given),,inactive
CC[C@H](c1ccc(O)cc1)[C@@H](CC)c1ccc(O)cc1,,inactive
CC(=O)NC1(c2cccc(F)c2)CCN(CC[C@@]2(c3ccc(Cl)c(Cl)c3)CN(c3ccccc3)C(=O)CO2)CC1,20.8 µM (active),
